Growth data for 22 molecules are collected here from PubChem BioAssay (NCI).

Common to all, as to assay: NCI-60 one-dose screen, 48 h (100 = growth as untreated, 0 = no growth, -100 = all killed)
Settings in all cases: 10 µM unless noted

The test system of test [1] is NCI-H23 lung.
Test [2] relates to NCI-H226 lung.
The subject of test [3] is NCI-H322M lung.
In test [4] the test system is HOP-62 NSCLC.
The subject of test [5] is NCI-H460 lung.
Test [6] relates to HOP-92 NSCLC.
Test [7] deals with NCI-H522 lung.
The subject of test [8] is A549/ATCC NSCLC.
Test [9] has as its system 786-0 renal.
The test system of test [10] is COLO 205 colon.

Compounds without any hit were thinned out: in the full panel of roughly 83,000, 20% have a hit.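 Results are percent growth after 48 hours of single-concentration exposure. 100 means growth as in untreated cells, lower positive values show inhibition; negative values down to -100 show cell death.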 Unmarked numbers belong to inactive results. Calls of active or inactive are those of the source. The calls were made as follows: active = growth percent below 10; inactive = the rest.

As for `COc1ccc(/C=C/C(=O)c2cc(OC)c(OC)c(OC)c2)cc1OCC(=O)Nc1nc2ccc(OC(F)(F)F)cc2s1`, the growth in test [1] is 11.5%; in test [2] it was 40.6%; in test [3], 4.88% (active); in [4] it was -53.3% (active); in test [5], -22.9% (active); in test [6], 54.9%. Also, the growth in [7] is -35.5% (active); in test [8], 14.7%; in test [9], 58.9%; in test [10] it was 77%.

Consider `CC1(C)CC(=O)c2c(nn(-c3ccc(Br)cc3)c2-c2cn(-c3ccccc3)nc2-c2cccnc2)C1`, for which the growth in [1] was 90.4%; in test [2], 98.4%; in test [3], 93%; in test [4] it was 81.3%; in [5], 97.5%; in test [6], 87.2%. The growth is 85.6% in test [7], 92.5% in test [8], 100% in test [9] and 105% in [10].

On to `C/C(=N\O)c1ccc(NC(=O)CSc2nnc(-c3cc(-c4ccc(S(C)(=O)=O)cc4)nc4ccccc34)n2-c2ccccc2)cc1`, for which the growth is 99.2% in [1]; 90.3% in test [2]; 91.7% in test [3]; 98.7% in test [4]; 90.4% in test [5]; 80.7% in [6]. Moreover, the growth in test [7] is 82.2%; in test [8], 81.3%; in test [9] it was 93.9%; in test [10] it was 102%.

As to `Cc1c(CC(=S)N2CCOCC2)nnn1-c1cccc(C(F)(F)F)c1`, the growth in test [1] was 107%; in test [2] it was 107%; in test [3], 109%; in [4], 101%; in test [5], 103%; in test [6] it was 111%. Also, the growth in test [7] was 89.6%; in [8], 107%; in [9] it was 110%; in test [10] it was 119%.

Regarding `Nc1nc(N)c2c(n1)NC(c1ccc(Cl)cc1)C1CCc3ccccc3C1=N2` (stereo not given), the growth in test [1] is 47.2%; in test [2], 60.2%; in test [3], 71.7%; in [4], 84.2%; in test [5], 22.7%; in test [6], 94.3%. Besides, the growth in test [7] was 76.7%; in [8] it was 64%; in test [9], 64.4%; in test [10] it was 51.6%.

With `N#Cc1nc(-c2ccccc2)oc1S(=O)(=O)N1CCN(c2ccc(F)cc2)CC1`, the growth is 80.8% in test [1]; 85.7% in [2]; 91.6% in test [3]; 112% in test [4]; 102% in [5]; 76% in [6]. Further, the growth in test [7] was 2.64% (active); in test [8], 101%; in test [9], 64.9%; in test [10], 33.6%.

`CC1=CC(c2ccco2)=C2C(N)=NNC2N1` (stereo not given): the growth in test [1] was 97.6%; in [2] it was 95.7%; in [3], 92.6%; in [4], 88.8%; in test [5] it was 100%; in test [6], 77.8%. Also, the growth in [7] was 95.2%; in test [8], 101%; in test [9] it was 97.6%; in test [10], 116%.

`Cc1ccccc1Nc1cc(O)c2c(=O)cc(-c3ccccc3)oc2c1`: the growth is 45.5% in test [1]; 57.8% in test [2]; 70.5% in test [3]; 49.4% in test [4]; 8.06% (active) in [5]; 86.7% in [6]. In addition, the growth in [7] is 36%; in test [8] it was 35.2%; in test [9], 43.5%; in test [10] it was 61.8%.

On to `NC(=O)c1cnc(Nc2cccc(N)c2)nc1NCCCNC(=O)C1CCC1`, for which the growth was 79.8% in test [1]; 69.1% in [2]; 86.6% in test [3]; 46.6% in [4]; 69.8% in test [5]; 123% in test [6]. Besides, the growth was 64.5% in test [7], 87.7% in test [8], 76.8% in [9] and 28.2% in test [10].

As for `NC(=O)c1c(NC(=O)c2cccs2)sc2c1CCC(=O)C2`, the growth in test [1] was 20.4%; in [2], 82.9%; in [3], 77.2%; in test [4] it was 84.6%; in test [5] it was 87.5%; in test [6] it was 36.7%. The growth in test [7] was -0.894% (active); in test [8], 84.8%; in [9], 76%; in test [10], 34.2%.

In the case of `CCN1CCN(CC(=O)Nc2ccc(-c3cn4c(n3)sc3cc(Oc5ccnc(C(=O)NC)c5)ccc34)cc2)CC1`, the growth was 97.1% in test [1]; 105% in [2]; 75.9% in [3]; 66.1% in test [4]; 48.7% in [5]; 54.6% in test [6]. In addition, the growth in test [7] was 83.7%; in test [8] it was 78.2%; in test [9] it was 75.3%; in [10], 51.8%.

For `CCCCC#Cc1c(I)n(C)c(=O)[nH]c1=O`, the growth is 14.4% in test [1]; 39.8% in [2]; 101% in [3]; 93.9% in [4]; 103% in [5]; -89.7% (active) in test [6]. The growth in test [7] was -13.4% (active); in test [8], 70.9%; in test [9], 98.2%; in [10] it was -36.8% (active).

As for `CCOC(=O)c1ccccc1-c1c2ccc(=[N+](C)C)cc-2oc2cc(N(C)C)ccc12`, the growth is 93% in [1]; 19.5% in test [2]; 12.6% in [3]; 6.81% (active) in [4]; 3.9% (active) in test [5]; -19.3% (active) in [6]. For the same molecule, the growth in test [7] was 14.2%; in test [8], 12%; in [9], 20.5%; in test [10] it was -46.6% (active).

`CCOC(=O)c1c(C)nc2ccccc2c1/C=C/c1cccs1`: the growth in [1] is 57.6%; in test [2], 72.4%; in test [3] it was 89.1%; in test [4], 84.7%; in test [5], 85.2%; in [6] it was 68.6%. In addition, the growth in test [7] was 57%; in test [8], 64.9%; in [9], 89.7%; in test [10] it was 84.5%.

For the molecule `O=C1/C(=C2\SC(=S)N(C3CC3)C2=O)SC(=S)N1C1CC1`, the growth in [1] is 96.7%; in [2], 95.5%; in [3], 95.6%; in [4] it was 99.3%; in [5] it was 103%; in test [6], 98.9%. In addition, the growth is 91.9% in test [7], 98.1% in test [8], 98.6% in test [9] and 117% in test [10].

For `C#Cc1cccc(Nc2nc(C)nc3cc(NC(=O)CCl)ccc23)c1`, the growth in test [1] is -55.6% (active); in test [2] it was -28.1% (active); in test [3], -31.3% (active); in test [4] it was -84.2% (active); in test [5] it was -64.1% (active); in test [6], -82% (active). Besides, the growth in test [7] is -77.5% (active); in test [8] it was 5.92% (active); in test [9] it was -72.5% (active); in test [10] it was -78.6% (active).

`COc1ccc(C(O)c2cc3c(N)c(C(=O)Nc4cccc(Cl)c4C)sc3nc2C)cc1` (stereo not given): the growth in test [1] was 25.5%; in [2], 54.5%; in [3], 39.4%; in [4] it was 16.2%; in [5] it was -6.01% (active); in test [6] it was 16.2%. In addition, the growth in test [7] is -34.9% (active); in test [8], 10.5%; in test [9] it was 22.2%; in test [10] it was -23% (active).

In the case of `S=C(c1ccc2c(c1)OCO2)N1CCN(c2cccc(Cl)c2)CC1`, the growth was 35% in test [1]; 34.2% in [2]; 57.3% in test [3]; 37.5% in test [4]; 6.73% (active) in [5]; 63.9% in test [6]. Also, the growth was 2.22% (active) in test [7], 35.9% in test [8], 37.8% in test [9] and 25.4% in test [10].

In the case of `C=C1C(=O)O[C@H]2[C@H]1CC/C(COC(=O)c1cc3cc(Cl)ccc3[nH]1)=C\CC[C@@]1(C)O[C@@H]21`, the growth in test [1] is -64.9% (active); in test [2], -64.2% (active); in test [3] it was 44.3%; in test [4] it was -63.6% (active); in [5], 6.97% (active); in test [6] it was -80.3% (active). Moreover, the growth in [7] is -81.1% (active); in [8] it was -67.5% (active); in test [9] it was -90.5% (active); in test [10] it was -77.6% (active).

For `O=C(CSc1nnc(-c2cc(-c3ccccc3)nc3ccccc23)n1-c1ccccc1)Nc1ccc(C(=O)/C=C/c2ccc(Cl)cc2)cc1`, the growth was 96.1% in [1]; 91.4% in test [2]; 93.1% in test [3]; 93% in [4]; 102% in test [5]; 82.1% in [6]. In addition, the growth was 71.8% in [7], 84.4% in [8], 96.3% in test [9] and 99.6% in [10].

Regarding `Cc1ccc(-c2nc(SCc3nc4cc(Cl)c(Cl)cc4[nH]3)[nH]c(=O)c2C#N)cc1`, the growth was 99.2% in test [1]; 103% in test [2]; 101% in test [3]; 91.9% in test [4]; 112% in test [5]; 104% in test [6]. The growth in test [7] was 89.1%; in test [8] it was 93.1%; in test [9], 94.5%; in test [10] it was 107%.

Consider `NS(=O)(=O)c1ccc(NC(=O)/C(=C\c2ccc(Cl)cc2Cl)NC(=O)c2ccccc2)cc1`, for which the growth in test [1] is 107%; in test [2], 103%; in test [3], 102%; in test [4], 95.7%; in [5] it was 105%; in test [6], 87%. The growth is 80.3% in test [7], 105% in test [8], 104% in test [9] and 110% in test [10].
